# Measurements from ChEMBL document CHEMBL3433997, “St. Jude Leishmania screening dataset” (2016).
# How the values were obtained:
# Type in all cases: functional
# [1] = target: Solute carrier family 2, facilitated glucose transporter member 1 (Homo sapiens) (UniProt P11166); assay: ST_JUDE_LEISH: Cytotoxicity at 2uM final concentration against transgenic Leishmania Mexicana promastigotes LmGLUT1 that are glucose transport deficient and complemented with the human glucose transporter GLUT1. Activity is measured by DNA content using SYBR green in vitro
# Solute carrier family 2, facilitated glucose transporter member 1 (Homo sapiens), sequence (P11166 whole entry): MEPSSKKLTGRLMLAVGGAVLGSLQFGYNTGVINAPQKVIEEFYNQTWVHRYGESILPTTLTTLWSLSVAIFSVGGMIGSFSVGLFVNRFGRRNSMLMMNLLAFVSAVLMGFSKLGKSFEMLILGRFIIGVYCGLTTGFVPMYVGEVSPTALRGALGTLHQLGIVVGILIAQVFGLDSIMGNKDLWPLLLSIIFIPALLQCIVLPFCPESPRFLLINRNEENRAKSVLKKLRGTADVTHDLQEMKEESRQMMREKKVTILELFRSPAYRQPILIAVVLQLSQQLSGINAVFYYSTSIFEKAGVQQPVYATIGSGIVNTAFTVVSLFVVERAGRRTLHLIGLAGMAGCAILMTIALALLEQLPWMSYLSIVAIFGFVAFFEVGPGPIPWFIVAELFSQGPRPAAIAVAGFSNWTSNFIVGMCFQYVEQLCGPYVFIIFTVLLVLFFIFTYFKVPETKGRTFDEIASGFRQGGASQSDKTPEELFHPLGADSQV
# [2] = target: Hexose transporter 1 (Plasmodium falciparum) (UniProt O97467); assay: ST_JUDE_LEISH: Cytotoxicity at 2uM final concentration against transgenic Leishmania Mexicana promastigotes LmPfHT that are glucose transport deficient and complemented with the Plasmodium falciparum hexose transporter. Activity is measured by DNA content using SYBR green in vitro
# [3] = target: Glucose transporter (Leishmania mexicana) (UniProt O61059); assay: ST_JUDE_LEISH: Cytotoxicity at 2uM final concentration against transgenic Leishmania Mexicana promastigotes LmGT2 that are glucose transport deficient and complemented with the L. Mexicana glucose transporter 2. Activity is measured by DNA content using SYBR green in vitro
Structure (SMILES),inhibition [1] [%],inhibition [2] [%],inhibition [3] [%]
N#Cc1ccc(Cn2ccc3c4c(N)nc(N)nc4ccc32)cc1,82.6,84.2,77.7
NCc1ccc(-c2cccc(CNC3CCN(Cc4ccccc4)CC3)c2)cc1,5.2,5.95,3.72
COc1cc(CN=C(S)NN=C(C)c2ccccn2)cc(OC)c1OC,5.41,1.2,2.59
C=CCOC(=O)N1CCC(CNCc2cccc(-c3ccc(-c4nc5ccccc5[nH]4)s3)c2)C1 (centres undefined),1.51,1.79,1.26
Cc1ccccc1Nc1nc(NCCCO)c2ccccc2n1,13.6,12.5,8.48
NC1CCN(Cc2cccc(-c3ccc(-c4nc5ccccc5[nH]4)cc3)c2)C1 (centres undefined),-1.1,2.18,1.99
O=C(Nc1ccc(-c2nc3ccccc3[nH]2)cc1)C1CCN(Cc2ccc(F)cc2)CC1,41.4,44.9,30.5
CSc1cccc(Nc2nc3ccc(S(=O)(=O)NC(C)C(C)C)cc3n2[C@H](C)C(C)(C)C)c1 (some centres undefined),6.73,6.18,6.54
Cc1cc2nc(-c3cc(-c4cccc(NS(C)(=O)=O)c4)cnc3N)[nH]c2cc1C,1.13,0.27,0.05
COc1ccc2ncc(F)c([C@@H](O)CN3CCC(NCc4cc(C#N)c5c(c4)CCO5)CC3)c2n1,3.43,3.05,0.58
COc1ccc2ccccc2c1C=NN=c1cc(C)[nH]c2cc(C(F)(F)F)ccc12,10.2,8.24,6.68
CCOc1ccc(-c2nonc2NC(=O)c2ccccc2OC)cc1OCC,3.08,2.92,0.46
CCn1c(-c2nonc2N)nc2cnc(Oc3cccc(NC(=O)c4ccc(OCCN5CCCCC5)cc4)c3)cc21,17.2,28.1,13.7
CC(CCc1ccccc1)NCC(O)c1cccc([N+](=O)[O-])c1 (centres undefined),-0.26,-2.9,1.35
COCCN1CCC(N(Cc2ccc(-c3ccc(OC(F)(F)F)cc3)cc2)C(=O)Cn2c(CCc3cccc(F)c3F)cc(=O)c3ccccc32)CC1,4.31,4.88,4.4
Nc1nc(N)c2c(ccc3c2ccn3Cc2ccccc2)n1,92.2,94,86.1
Cc1nnnn1-c1ccc(C(=O)N2CCC3(CC2)CN(Cc2ccc(Cl)c(Cl)c2)C(=O)O3)cc1,8.95,8.51,6.87

Structure (SMILES),inhibition [1] [%],inhibition [2] [%],inhibition [3] [%]
CC(C)c1ccc(NC(=O)c2ccc(C(=O)NC3CCN(Cc4ccsc4)C3)cc2)cc1 (centres undefined),2.74,4.64,0.52
CN(C)CCN(C)Cc1ccc(-c2ccc(NS(=O)(=O)c3cccc4cccnc34)cc2)cc1,9.5,9.32,3.58
COc1ccc2nccc([C@@H](O)CN3CCC(NC(=O)C(c4cc5ccccc5s4)N4CC(C)OC(C)C4)CC3)c2c1 (some centres undefined),4.19,2.81,3.57
CN(c1ccccc1C(=O)Nc1cc(Cl)ccc1Oc1ccccc1)S(=O)(=O)c1ccccc1,5.06,4.53,3.66
COc1cc2ncnc(Nc3ccc(OCc4ccccc4Br)c(OC)c3)c2cc1OC,1.37,0.69,-0.16
O=C(Nc1cccc(-c2ccc(-c3nc4ccccc4[nH]3)cc2)c1)c1csnn1,1.19,1.58,0.69
CC(C)CNC(=O)c1ccc(-c2cccc(CN3CCC(N4CCCC4)CC3)c2)nc1,2.51,2.17,1.53
Cc1cc(-c2nc3ccc(CN4CCN(C)CC4)cc3[nH]2)nn1Cc1cc(Cl)ccc1OCc1ccccc1,3.84,3.27,2.54
O=C(Cc1cccc2ccccc12)N1CCc2cc3nccc(N4CCN5CCC[C@H]5C4)c3cc21,8.63,7.78,10
Cc1cc(C(F)(F)F)nn1-c1ccc(NC(=O)c2ccco2)cc1,-2.06,-1.65,-1.05
COc1ccc2c(=NN=Cc3ccccc3Cl)cc(C)[nH]c2c1,0.91,0.95,0.2
FC(F)(F)c1ccc2[nH]c(-c3ccc(-c4ccc(CNCC5CCCO5)cc4)cc3)nc2c1 (centres undefined),3.49,2.61,1.84
COc1c(CCNCCCCNCCc2cc(Cl)c3ccccc3c2OC)cc(Cl)c2ccccc12,102,100,105
CCOc1ccc2c(N/N=C/c3cccc([N+](=O)[O-])c3)cc(C)nc2c1,5.98,4.85,4.14
O=C(/C=C/c1ccc(C(F)(F)F)cc1)NCCCCCN1CCN(C(=O)Nc2ccc(Cl)cc2)CC1,2.27,3.09,1.84
O=C(Nc1ccc(OC2CCN(Cc3ccsc3)CC2)c(Cl)c1)c1ccc(F)cc1,4.89,2.78,2.62
